Experimental data reported in the supplement of paper PMC7411054.

Key:
Conditions in all cases: treatment time: 24 h
A549-ACTB-RAB5A [1] = assay: lowest phenotypically active concentration; higher = less potent
Procedure, shortened: (§1)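 Cells from fifteen gene-edited reporter lines (A549, HepG2 and WPMY1) were treated for 24 h at 0.3, 1, 3 or 9 µM and imaged live, four wells per condition. Features were normalised per well to solvent control wells. A condition deviated if ≥3 of 4 wells passed the 95th percentile of control Euclidean distances and was reproducible if its median replicate Pearson correlation beat the 95th percentile of non-replicates; phenotypic activity needed both.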

A549-GM130-SQSTM1 [2] = assay: as above
Procedure, shortened: as §1

A549-TUBA1B-RELA [3] = assay: as above
Procedure, shortened: as §1

HepG2-ACTB-RAB5A [4] = assay: as above
Procedure, shortened: as §1

HepG2-TP53BP1-CLTA [5] = assay: as above
Procedure, shortened: as §1

A549-ACTB-RAB5A [6] = assay: phenotypically active (imaging signature differs from DMSO and reproducible) at any of 0.3-9 uM (binary (1 = active, 0 = inactive)); higher = active
Procedure, shortened: as §1

A549-CANX-COX4 = assay: as above
Procedure, shortened: as §1

A549-GM130-SQSTM1 [7] = assay: as above
Procedure, shortened: as §1

A549-TP53BP1-CLTA = assay: as above
Procedure, shortened: as §1

A549-TUBA1B-RELA [8] = assay: as above
Procedure, shortened: as §1

HepG2-ACTB-RAB5A [9] = assay: as above
Procedure, shortened: as §1

HepG2-CANX-COX4 = assay: as above
Procedure, shortened: as §1

HepG2-GM130-SQSTM1 = assay: as above
Procedure, shortened: as §1

HepG2-TP53BP1-CLTA [10] = assay: as above
Procedure, shortened: as §1

HepG2-TUBA1B-RELA = assay: as above
Procedure, shortened: as §1

WPMY1-ACTB-RAB5A = assay: as above
Procedure, shortened: as §1

WPMY1-CANX-COX4 = assay: as above
Procedure, shortened: as §1

WPMY1-GM130-SQSTM1 = assay: as above
Procedure, shortened: as §1

WPMY1-TP53BP1-CLTA = assay: as above
Procedure, shortened: as §1

WPMY1-TUBA1B-RELA = assay: as above
Procedure, shortened: as §1

Structure (SMILES) | lowest phenotypically active concentration (A549-ACTB-RAB5A [1]) | lowest phenotypically active concentration (A549-GM130-SQSTM1 [2]) | lowest phenotypically active concentration (A549-TUBA1B-RELA [3]) | lowest phenotypically active concentration (HepG2-ACTB-RAB5A [4]) | lowest phenotypically active concentration (HepG2-TP53BP1-CLTA [5]) | phenotypically active (A549-ACTB-RAB5A [6]) | phenotypically active (A549-CANX-COX4) | phenotypically active (A549-GM130-SQSTM1 [7]) | phenotypically active (A549-TP53BP1-CLTA) | phenotypically active (A549-TUBA1B-RELA [8]) | phenotypically active (HepG2-ACTB-RAB5A [9]) | phenotypically active (HepG2-CANX-COX4) | phenotypically active (HepG2-GM130-SQSTM1) | phenotypically active (HepG2-TP53BP1-CLTA [10]) | phenotypically active (HepG2-TUBA1B-RELA) | phenotypically active (WPMY1-ACTB-RAB5A) | phenotypically active (WPMY1-CANX-COX4) | phenotypically active (WPMY1-GM130-SQSTM1) | phenotypically active (WPMY1-TP53BP1-CLTA) | phenotypically active (WPMY1-TUBA1B-RELA)
CC(C)OC(=O)c1cc2c(OCC(O)CNC(C)(C)C)cccc2[nH]1 (centres undefined) | 3 µM | 9 µM | 3 µM | 9 µM | 3 µM | 1 (active) | 0 (inactive) | 1 (active) | 1 (active) | 1 (active) | 1 (active) | 0 (inactive) | 0 (inactive) | 1 (active) | 1 (active) | 1 (active) | 1 (active) | 1 (active) | 1 (active) | 1 (active)
NC(=O)c1cccc(-c2cc(Nc3ccc(OC(F)(F)F)cc3)ncn2)c1 | 9 µM | 9 µM | 9 µM | – | – | 1 (active) | 0 (inactive) | 1 (active) | 1 (active) | 1 (active) | 0 (inactive) | 0 (inactive) | 1 (active) | 0 (inactive) | 0 (inactive) | 1 (active) | 0 (inactive) | 1 (active) | 1 (active) | 0 (inactive)
COc1c(C=O)c(O)cc2c1C(=O)c1ccccc1C2=O [Damnacanthal] | 9 µM | 3 µM | – | 9 µM | 9 µM | 1 (active) | 0 (inactive) | 1 (active) | 1 (active) | 0 (inactive) | 1 (active) | 0 (inactive) | 1 (active) | 1 (active) | 0 (inactive) | 1 (active) | 1 (active) | 1 (active) | 1 (active) | 1 (active)
Cc1ccc(NC2=CC(=O)c3sc(C)nc3C2=O)cc1 [Ryuvidine] | 9 µM | 9 µM | 3 µM | 3 µM | 3 µM | 1 (active) | 0 (inactive) | 1 (active) | 1 (active) | 1 (active) | 1 (active) | 0 (inactive) | 1 (active) | 1 (active) | 0 (inactive) | 1 (active) | 1 (active) | 1 (active) | 0 (inactive) | 1 (active)
COc1cc(N2CCC(N)CC2)ccc1Nc1ncc(Cl)c(-c2c[nH]c3ccccc23)n1 | 3 µM | ≤ 0.3 µM | 1 µM | 3 µM | 3 µM | 1 (active) | 0 (inactive) | 1 (active) | 1 (active) | 1 (active) | 1 (active) | 1 (active) | 1 (active) | 1 (active) | 1 (active) | 1 (active) | 1 (active) | 1 (active) | 1 (active) | 1 (active)
COc1ccc(CNC(=O)Nc2ncc([N+](=O)[O-])s2)cc1 | 9 µM | 9 µM | 9 µM | – | – | 1 (active) | 0 (inactive) | 1 (active) | 1 (active) | 1 (active) | 0 (inactive) | 0 (inactive) | 0 (inactive) | 0 (inactive) | 0 (inactive) | 0 (inactive) | 1 (active) | 1 (active) | 1 (active) | 0 (inactive)
O=C(O)[C@@H]1[C@H]2C[C@H]3c4[nH]c5ccccc5c4CCN3C[C@@H]2CC[C@@H]1O [Yohimbinic acid monohydrate] | 9 µM | 3 µM | 9 µM | – | – | 1 (active) | 0 (inactive) | 1 (active) | 1 (active) | 1 (active) | 0 (inactive) | 0 (inactive) | 0 (inactive) | 0 (inactive) | 0 (inactive) | 1 (active) | 1 (active) | 1 (active) | 1 (active) | 1 (active)
C[C@]1(O)C[C@@H](c2nc(-c3ccc4ccc(-c5ccccc5)nc4c3)c3c(N)nccn32)C1 [linsitinib] | 1 µM | ≤ 0.3 µM | 3 µM | 9 µM | 9 µM | 1 (active) | 0 (inactive) | 1 (active) | 1 (active) | 1 (active) | 1 (active) | 1 (active) | 1 (active) | 1 (active) | 1 (active) | 1 (active) | 1 (active) | 1 (active) | 1 (active) | 0 (inactive)
CNCCC(Oc1ccc(C(F)(F)F)cc1)c1ccccc1 (centres undefined) [fluoxetine] | 3 µM | 9 µM | 3 µM | – | 9 µM | 1 (active) | 0 (inactive) | 1 (active) | 1 (active) | 1 (active) | 0 (inactive) | 0 (inactive) | 0 (inactive) | 1 (active) | 1 (active) | 0 (inactive) | 0 (inactive) | 1 (active) | 0 (inactive) | 0 (inactive)
COc1cc2ncnc(Nc3ccc(Cl)cc3F)c2cc1OC | 9 µM | 3 µM | 3 µM | – | – | 1 (active) | 0 (inactive) | 1 (active) | 1 (active) | 1 (active) | 0 (inactive) | 0 (inactive) | 0 (inactive) | 0 (inactive) | 0 (inactive) | 0 (inactive) | 0 (inactive) | 0 (inactive) | 0 (inactive) | 0 (inactive)
Cn1cc(C2=C(c3ccc(Cl)cc3Cl)C(=O)NC2=O)c2ccccc21 | 1 µM | ≤ 0.3 µM | 1 µM | – | ≤ 0.3 µM | 1 (active) | 0 (inactive) | 1 (active) | 1 (active) | 1 (active) | 0 (inactive) | 0 (inactive) | 1 (active) | 1 (active) | 0 (inactive) | 0 (inactive) | 1 (active) | 1 (active) | 1 (active) | 0 (inactive)
